# Screens: PubChem BioAssay, National Center for Advancing Translational Sciences (NCATS)
# Only some compounds are listed: those with a hit (about 18% of all), similar ones and a draw of the others.
# TDP1 block: qHTS Assay for Inhibitors of Tyrosyl-DNA Phosphodiesterase (TDP1); hit rate 0.28% among 350,000; Potency, µM (top dose mostly 130 µM), without a hit: at the top dose activity change, negative = inhibition, actives largely listed as inhibitors; recombinant TDP1, AlphaScreen DNA substrate cleavage; AID 485290, 2010; Tyrosyl-DNA phosphodiesterase 1 (Homo sapiens), Q9NUW8; note: potency is the fitted concentration of half-maximal effect; nearly all actives have a fitted effect of over 40% in size
# Target sequence (Q9NUW8 whole entry, looked up): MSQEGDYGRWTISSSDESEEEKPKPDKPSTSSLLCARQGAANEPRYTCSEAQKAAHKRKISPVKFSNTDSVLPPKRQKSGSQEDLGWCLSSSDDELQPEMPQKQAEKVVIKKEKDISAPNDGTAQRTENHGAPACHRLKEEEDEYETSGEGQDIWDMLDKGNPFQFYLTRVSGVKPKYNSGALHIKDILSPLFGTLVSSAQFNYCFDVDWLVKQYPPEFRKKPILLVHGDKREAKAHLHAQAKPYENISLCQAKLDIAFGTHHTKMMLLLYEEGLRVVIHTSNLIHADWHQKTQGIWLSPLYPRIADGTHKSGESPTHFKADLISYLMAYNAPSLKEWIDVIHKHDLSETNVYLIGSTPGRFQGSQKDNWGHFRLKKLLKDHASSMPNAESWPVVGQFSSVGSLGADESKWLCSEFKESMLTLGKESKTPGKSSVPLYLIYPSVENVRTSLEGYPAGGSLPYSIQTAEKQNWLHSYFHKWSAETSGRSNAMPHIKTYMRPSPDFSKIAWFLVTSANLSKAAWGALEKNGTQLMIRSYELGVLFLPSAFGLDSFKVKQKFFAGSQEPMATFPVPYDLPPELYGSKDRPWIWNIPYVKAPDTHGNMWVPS
#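 AlphaScreen read-out: signal falls as enzyme removes the 3' tyrosine-FITC from a 5'-biotinylated DNA oligo (15 nM, 5 min, RT). Enzyme was E. coli-made recombinant Tdp1 at 1 nM, exposed to compound for 15 min beforehand; beads 10 ug/ml, 10 min.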
# DT40 TDP1 CPT: qHTS for Inhibitors of human tyrosyl-DNA phosphodiesterase 1 (TDP1): qHTS in cells in presence of CPT; chicken DT40 Tdp1-/-;hTDP1 cells + 20 nM CPT, ATP luminescence, 48 h; Potency, µM (highest dose often 46.2 µM), for the others: top-dose activity change, negative = growth inhibition, most hits filed as inhibitors; hit rate 12% among 420,000; AID 686979, 2013; note: potency is the fitted concentration of half-maximal effect; nearly all actives have a fitted effect of over 55% in size
#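 Cell growth measured by CellTiter-Glo luminescence after a minimum 48 h, 37 C compound exposure with 20 nM CPT in Tdp1-knockout DT40 cells stably expressing hTDP1, seeded 400/well; qHTS titration format.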
# Six1-Eya2 blk: qHTS Assay for Inhibitors of the Six1/Eya2 Interaction; AlphaScreen GST-Six1/His-Eya2 binding, biochemical; stronger effect = lower value; Homeobox protein SIX1 (Homo sapiens) + Protein phosphatase EYA2 (Homo sapiens), …; AID 651725, 2012; hit rate 0.56% among 360,000; activity change, % (concentration not given with the values); in the data active = activity change below about -65%; inconclusive = mostly about -30% to -63%
#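 GST-Six1 + His-Eya2 (5X stock: 250/500 nM); Tris pH 8.0, 300 mM NaCl, 0.05% BSA, 0.02% Tween 20; GSH donor/Ni acceptor beads; 1 h 37 °C dark; AlphaScreen readout.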
# TDP1 cell noCPT: qHTS for Inhibitors of human tyrosyl-DNA phosphodiesterase 1 (TDP1): qHTS in cells in absence of CPT | hit rate 15% among 420,000 | AID 686978, 2013 | Potency, µM (top dose mostly 46.2 µM), for inactives: at the top dose activity change, negative = growth inhibition, hits mostly inhibitors | DT40 Tdp1-/- hTDP1 cells, no CPT, ATP luminescence, 48 h; note: potency is the fitted concentration of half-maximal effect; nearly all actives have a fitted effect of over 55% in size
#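 No-CPT arm: Tdp1-/-;hTDP1 DT40 cells (400/well) plus compounds, incubated ≥48 hr at 37 °C. Readout CellTiter-Glo luminescence.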
# IL-1B inflam inh: qHTS for Inhibitors of Inflammasome Signaling: IL-1-beta AlphaLISA Primary Screen. activity change, % at 57.5 µM. AID 743279, 2014. hit rate 4.7% among 360,000. THP-1 LPS/ATP IL-1B secretion, AlphaLISA, 16 h; stronger effect = lower value; in the data active = activity change below about -50%; inconclusive = mostly about -30% to -49%
#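 Secreted IL-1B measured by AlphaLISA bead assay after 16 h compound exposure of THP-1 cells; compounds (final up to 57.5 uM) added 1 h before LPS (250 ng/mL) and ATP (1.25 mM) stimulation; lower signal means less secretion.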
# CtBP-E1A blk: qHTS Assay for Inhibitors of the CtBP/E1A Interaction; activity change, % (concentration not given with the values); AlphaScreen GST-E1A/His-CtBP binding, 1536-well; stronger effect = lower value; hit rate 0.49% among 340,000; in the data active = activity change below about -65%; inconclusive = mostly about -30% to -63%
#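 Protein mix (5X: 125 nM each GST-E1A, His-CtBP) was incubated with pinned compound 2 h at 37 deg C in dark, in 50 mM Tris pH 8.0 buffer with 300 mM NaCl. Glutathione donor and nickel acceptor beads followed; AlphaScreen signal read after 1 h.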
# The depositor's hits bear a star; ? = inconclusive; . = not tested or not shown; [ ] = another dose, or the depositor's remark. Unless noted, calls come from the whole dose curve; as a rule, active = well fitted curve in the direction sought with a large enough effect; inconclusive = small, poorly fitted or top-dose-only effect, or another doubt; inactive = no such curve, though single readings can be large; an effect the other way counts as inactive or inconclusive. % is set by controls: 0 for no effect and ±100 for the full control effect.
SMILES,TDP1 block,DT40 TDP1 CPT,Six1-Eya2 blk,TDP1 cell noCPT,IL-1B inflam inh,CtBP-E1A blk
Cc1csc(NC(=O)CSc2nnc(C)c(=O)n2N)n1,0%,0%,0,-7%,4,7
O=C(Nc1cccc(-c2csc(Nc3ccccc3)n2)c1)c1cc([N+](=O)[O-])cc(C(F)(F)F)c1,.,?,1,?,-22,11
CCC(=O)c1ccc(OCC(O)CNC(C)c2ccccc2)cc1 (stereo not given),3%,?,2,?,3,9
COc1ccccc1C/C(N)=N/OC(=O)COc1ccccc1C,.,-16%,33,-20%,6,43
CSc1nc2ccccc2n1CC(=O)N1CCCCC1,5%,-21%,1,-27%,6,3
O=C(c1cccc(Cl)c1)N1CCC(=O)N([C@H](COCc2ccccc2)Cc2ccccc2)CC1,.,?,3,18µM*,?,-27
CC1(C)CCC(=O)N2CC[C@H]3C[C@H](OC(=O)Nc4ccc5c(c4)OCO5)C[C@@H]1[C@H]32,.,?,-7,?,-15,0
COc1ccccc1OCCCN1C(=O)C(=O)c2cccc(C)c21,-2%,4.6µM*,-1,1.5µM*,21,-7
COc1ccc(C2C(C(=O)c3ccccc3)N3c4ccccc4C=CC3C2[N+](=O)[O-])cc1 (stereo not given),7%,7.3µM*,-17,10µM*,-21,-19
Cc1cccc(OCC(=O)NNC(=O)C2CCN(c3ncnc4sc(C)c(C)c34)CC2)c1,1%,?,-16,?,6,-22
CC(C)(C)c1ccc(Nc2nc(C#N)nc(NC3CCCC3)n2)cc1,-2%,.,.,.,.,.
COCCN1CCC(CNCc2cn[nH]c2-c2ccc(C)c(C)c2)C1 (stereo not given),-3%,-2%,3,-8%,?,3
COc1cccc(CC(NC(C)=O)C(=O)NC2CCN(c3nc(C)cc(C)c3C#N)CC2)c1OC (stereo not given),7%,-17%,20,?,-9,0
CC(c1nccs1)N(C)C(=O)CCc1nnc(-c2ccc(-c3ccccc3)cc2)o1 (stereo not given),-3%,15µM*,-7,-85%,?,-11
CCCc1nc(-c2cc3ccccc3[nH]c2=O)no1,-2%,-13%,-13,-19%,-26,-2
CC(C)c1nc2ccc(C(=O)NCCCN3CCN(c4cccc(Cl)c4)CC3)cc2o1,4%,18µM*,.,21µM*,.,.
CC(C)n1nnnc1SCC(=O)N1CCN(C(=O)c2ccco2)CC1,1%,-18%,21,-11%,0,3
OCCCCCNc1ncnc2ccccc12,-8%[56.1 µM],8.2µM*,4,7.3µM*,46,2
CCC(NC(=O)Cc1c(C)c2c(cc(C)c3c(C)c(C)oc32)oc1=O)C(=O)O (stereo not given),.,8%,-22,3%,9,.
CCOc1ccc(CNC(=O)c2ccc(Sc3ccc(C)cc3)c(NC(C)=O)c2)cc1,-1%,?,-1,21µM*,-4,-3
Cn1c(=O)c2[nH]c(Cc3cccc(O)c3)nc2n(C)c1=O,.,-9%,-17,?,10,-24
Cc1cc(C)cc(C(=O)N(c2ccccn2)C(C)c2ccco2)c1 (stereo not given),4%,?,-2,15µM*,12,5
COc1ccc(C(=O)N=c2nc(-c3ccccc3)n(-c3ccccc3)s2)cc1,.,13µM*,.,?,.,.
O=C1CCC[C@@H]2C[C@@]3(C[C@@H]4CCN1[C@H]24)Nc1cc(Cl)ccc1NC3=NCc1ccccc1,.,?,-6,?,24,1
CC1CC(NC(=O)Cc2ccc(Br)cc2)CC(C)(C)C1 (stereo not given),-4%,16µM*,11,?,-11,-1
SMILES,TDP1 block,DT40 TDP1 CPT,Six1-Eya2 blk,TDP1 cell noCPT,IL-1B inflam inh,CtBP-E1A blk
CCOC(=O)C1=CCN(S(=O)(=O)c2ccccc2C(=O)OC)C1c1ccc(Cl)cc1 (stereo not given),.,21µM*,5,18µM*,-24,-1
CCc1c(C)sc2nc3c(C(=O)N4CCOCC4)cc(C(=O)c4ccccc4O)cn3c(=O)c12,5%,23µM*,-8,15µM*,-64*,-5
O=C(CSc1nc(-c2ccccc2)nc2c1Cc1ccccc1O2)Nc1ccc(C(=O)O)cc1,4.5µM*,6%,-81*,-5%,47,-5
CCn1c(CSc2n[nH]c(N)n2)nc2cc(C(=O)O)ccc21,-7%,6%,-4,-8%,18,0
COc1ccc(-n2nnnc2C(C2CC2)N2CCN(C/C=C/c3ccccc3)CC2)cc1 (stereo not given),.,?,-7,?,-9,-10
COCC(C)NC(=O)C(C)N1c2cccc3cccc(c23)S1(=O)=O (stereo not given),20µM*,-2%,8,?,11,12
O=C(c1ccc(=O)oc1)N1CCN(c2ccc(F)cc2)CC1,-6%,-29%,-4,1%,-20,0
O=Nc1ccc(/C=C/c2ccnc3ccccc23)cc1,.,16µM*,.,8.9µM*,.,.
Cc1cccc(N2CCN(c3nc4ccc(Cl)cc4n4cnnc34)CC2)c1C,-3%,21µM*,-3,?,22,-2
Cc1cccc(NC(=O)c2nc[nH]c2C(=O)N[C@@H](C)c2ccccc2)c1,0%,23µM*,-17,29µM*,?,-11
O=C(CSc1nc(-c2ccccc2)c(-c2ccccc2)[nH]1)NCCN1C(=O)CSC1=O,9%,13µM*,-7,15µM*,4,0
O=C(Nc1ccc(Br)cc1F)C(NS(=O)(=O)c1cccc2nsnc12)c1ccccc1 (stereo not given),5%,-9%,.,-8%,.,.
CCn1c(CNC(=O)C2CCCCC2)cc2cc(C)ccc21,.,17%,0,?,15,0
CCCOc1ccc2[nH]c(C(=O)N/N=C/c3cc(OC)c(OC)c(OC)c3)cc2c1,3%,?,-3,16µM*,0,1
COc1cc(CN2CCC(C(=O)NC(C)(C)C)CC2)ccc1OCc1ccccc1,.,-6%,6,?,?,2
C[C@@H]1[C@H]2[C@@H]3CC[C@@H](C3)[C@H]2CN[C@H]1c1cn(Cc2ccccc2)c2ccccc12,2%[56.1 µM],16µM*,2,?,-27,-7
O=C(CSc1n[nH]c(-c2ccncc2)n1)c1cccc([N+](=O)[O-])c1,2%,-7%,-12,-25%,20,-13
